Rows were chosen to be rich in hits. Some 15% of all compounds tested hit in one or more screens of this group.
HCV inhibitor: inhibitors of hepatitis C virus infection; Huh7.5.1 HCVcc-Cre infection, luciferase reporter, 44 h; Potency, µM (highest dose often 41.8 µM), inactives show at the top dose activity change, negative = inhibition, hits mostly inhibitors; hit rate 3.4% among 340,000; AID 651820; note: potency is the fitted concentration of half-maximal effect; % is set by controls: 0 for no effect and ±100 for the full control effect
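Whole-lifecycle infectious HCVcc-Cre system; cells 1,000/well, compound then virus (~0.5 moi) added 4 h after plating, 44 h culture. Luciferase read 15 sec following 15 min substrate incubation, room temp.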
Pf growth 48h: P. falciparum growth inhibition at 48 hours (one generation); Potency, µM (top dose mostly 28.7 µM), inactives show at the highest dose activity change, negative = inhibition, actives largely listed as inhibitors; hit rate 5.9% among 310,000; P. falciparum luciferase growth in erythrocytes, 48 h; note: potency is the fitted concentration of half-maximal effect; % is set by controls: 0 for no effect and ±100 for the full control effect
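A one-generation exposure of luciferase-tagged malaria parasites in RPMI 1640/Albumax erythrocyte culture, 37 C and 5% CO2. Inhibition is inferred from decreased luminescence after adding detection reagent.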
Pf growth 96h: inhibits malaria parasite growth, 96 h | P. falciparum luciferase reporter growth, 96 h | Potency, µM (titrated, usually from 28.7 µM), for inactives: at the highest dose activity change, negative = inhibition, actives largely listed as inhibitors | hit rate 6.9% among 320,000; note: potency is the fitted concentration of half-maximal effect; % is set by controls: 0 for no effect and ±100 for the full control effect
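Cell-based qHTS: luciferase-tagged P. falciparum in erythrocytes (2% hematocrit, 0.05% parasitemia final) incubated with compounds for 96 hours, 37 C, 5% CO2; luciferase detection reagent then added and luminescence measured.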
SARS PLpro yeast: inhibitors of SARS-CoV papain-like protease in yeast. S. cerevisiae expressing SARS-CoV PLpro, growth rescue. AID 485353. Potency, µM (doses to about 32.9 µM), inactives show at the top dose activity, positive = growth rescue, usual class: activators. hit rate 0.19% among 330,000; calls by dose curve; note: potency is the fitted concentration of half-maximal effect; 0% is about no effect; nearly all actives have a fitted effect of over 55% in size
Sm TGR inh: blocks Schistosoma mansoni thioredoxin glutathione reductase; hit rate 3% among 360,000; AID 485364; purified TGR, DTNB reduction, TNB absorbance 405 nm; Potency, µM (series often up to 114 µM), without a hit: top-dose activity change, negative = inhibition, usual class: inhibitors; note: potency is the fitted concentration of half-maximal effect; % is set by controls: 0 for no effect and ±100 for the full control effect; nearly all actives have a fitted effect of over 60% in size
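Kinetic colorimetric format: TGR-catalysed, NADPH-driven DTNB reduction monitored via TNB absorbance. Enzyme dispensed at 20 nM; compound exposure 15 min at room temperature before reaction start.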
HCMV inh: inhibitors of human cytomegalovirus. HFF cells, HCMV-luciferase reporter, 72 h; stronger effect = lower value. activity change, negative = inhibition, % at 57.5 µM. hit rate 4.5% among 410,000; in the data active = activity change below about -60%; inconclusive = no clear call, values can overlap the other calls; inactive = above about -39%; note: % is set by controls: 0 for no effect and ±100 for the full control effect
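After 16 h attachment at 37C, HFF cells received test compound and HCMV-luciferase (1 PFU/cell); reporter luminescence read 72 h later, data normalized against buffer-only and known inhibitor Salinomycin.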
Starred values were filed as active, the others as inactive; ? = inconclusive; / = no result given; + = active, no number; [ ] = another dose, or the depositor's remark. Unless noted, calls come from the whole dose curve; as a rule, active = well fitted curve in the direction sought with a large enough effect; inconclusive = small, poorly fitted or top-dose-only effect, or another doubt; inactive = no such curve, though single readings can be large; an effect the other way counts as inactive or inconclusive.

SMILES	HCV inhibitor	Pf growth 48h	Pf growth 96h	SARS PLpro yeast	Sm TGR inh	HCMV inh
Cn1c(SCc2ccccc2)nc2ccsc2c1=O	10µM*	?	-169.9%	-5.5%	3.1%	?
COCCn1c(SCC(=O)Nc2ccccc2F)nc2c([nH]c3ccccc32)c1=O	2.1%	-7.2%	?	1.5%	4.2%	37.4
Cc1ccc(NC(=O)C2Cc3ccccc3CN2C(=O)c2ccco2)cc1S(=O)(=O)N(C)C (stereo not given)	-6.4%	-13.6%	-10.0%	-3.4%	39.8µM*	-24.2
COc1ccc(Br)cc1CN1CCN(Cc2c[nH]c3ccccc23)CC1	?	?	5.3%	-1.9%	-11.4%	-99.9*
OCCn1nc(-c2ccccc2)cc1-c1ccccc1	-5.7%	11.3%	?	-3.0%	-1.3%	-35.2
CSc1cccc(NC(=O)c2ccc3c(c2)c(C)c(C)n3Cc2ccc(F)cc2)c1	/	/	/	/	2.3%	?
CC(C)c1ccc(NC(=O)N2CCc3nc(NCc4cccc(Oc5ccccc5)c4)ncc3C2)cc1	/	/	/	/	/	-86.6*
CCCC(=O)Nc1cccc(-c2nc3ccccc3c(=O)o2)c1	7.3%	18.6%	6.8%	-0.6%	18.7%	-5.2
COC(=O)c1ccc(N2CCCCC2)c(NC(=O)c2ccco2)c1	1.41µM*	?	-1.2%	0.8%	4.5%	?
COCCCN1C(=O)/C(=C\c2ccc3c(c2)OCO3)C(C(=O)OC)=C1C	-11.9%	6.0%	-1.4%	0.1%	26.8%	?
COc1cc2c(cc1/C=C/[N+](=O)[O-])OCO2	-25.9%	?	-12.0%	-23.5%	33.0%	-107.5*
CCO[C@H]1OC(C(=O)N2CCN(Cc3ccccc3)CC2)=C[C@@H](C2CCCCC2)[C@@H]1CCCO	-11.0%	?	1.65µM*	0.5%	7.0%	-3.4
CC(C)n1c(NCCO)nc2ccccc21	3.9%	38.4%	?	0.3%	7.8%	5.5
O=C(Nc1cccnc1Cl)c1cc([N+](=O)[O-])ccc1Cl	-15.8%	-23.2%	?	5.1%	-13.2%	-75.1*
CCc1ccc(S(=O)(=O)N(C(=O)c2ccncc2)c2ccc3oc(C)c(C(=O)OC)c3c2)cc1	/	/	/	/	1.2%	-64.3*
COc1cc(OC)cc(C(=O)N(CCCN2C(=O)c3cccc4cccc(c34)C2=O)c2cccc(OC)c2)c1	-18.8%	9.28µM*	-99.3%	10.5%	1.9%	-8.3
CCOC(=O)c1cnn2c(C(F)(F)F)cc(-c3ccccc3)nc12	?	4.6%	-5.8%	17.7%	2.4%	-9.1
O=C(NCc1ccc2c(c1)OCO2)c1cc(-c2ccccc2)c(N2CCOCC2)s1	14.1µM*	-17.2%	-10.9%	-2.4%	1.4%	/
CCNc1sc(C(=O)c2cccs2)c(N)c1C#N	12.6µM*	18.4%	1.9%	-0.4%	1.8%	-6.4
CCN1CCN(c2cc3c(cc2F)c(=O)c(S(=O)(=O)c2ccc(OC)cc2)cn3CC)CC1	/	/	/	/	-3.6%	-12.7
COc1ccc(-n2nc(C(=O)NCC(=O)NCc3ccc(F)cc3)c3ccccc3c2=O)cc1	-16.9%	?	6.57µM*	2.0%	8.7%	-8.4
CCc1ccc(C(=O)c2cn(CC(=O)Nc3ccc(C)c(C)c3)c3ccccc3c2=O)cc1	/	/	/	/	-14.2%	-3.7
Clc1ccc(C2Nc3cccc4cccc(c34)N2)cc1	5.3%	?	2.3%	0.0%	15.8µM*	47.3
Cc1cc(C)c(S(=O)(=O)N2CCN(S(=O)(=O)N3CCOCC3)CC2)c(C)c1	?	-5.0%	2.33µM*	0.1%	-0.6%	-34.9
CCOC(=O)N/N=C/c1c(C)nn(-c2cccc(C(F)(F)F)c2)c1Cl	2.24µM*	2.08µM*	1.47µM*	-52.4%	3.2%	?
SMILES	HCV inhibitor	Pf growth 48h	Pf growth 96h	SARS PLpro yeast	Sm TGR inh	HCMV inh
O=C(CN1C(=O)NC2(CCCCCCC2)C1=O)Nc1cccc(Br)c1	?	/	/	-1.9%	/	91.4
O=C(NN1CCOCC1)c1ccc(Cl)s1	9.1%	36.8%	36.6%	-0.7%	-1.4%	-31.1
COC(=O)c1ccc(NC(=O)CCc2nnc3ccc(NCc4ccco4)nn23)cc1	9.8%	?	20.1%	3.3%	?	+
CC1(C)CC(=O)C(N=Nc2ccc(Br)cc2)=C(O)C1	-20.6%	13.8%	6.9%	0.6%	-3.3%	-60.3*
COc1cc(C(=O)Nc2nc(-c3ccc(Cl)cc3)c(C)s2)ccc1OCC(=O)Nc1ccc(F)cc1	?	?	4.15µM*	1.4%	-11.3%	-29.9
Clc1ccc(Cn2nc(-c3ccccc3)nc2-c2ccccc2)cc1	9.4%	25.3%	-35.7%	-8.8%	-9.4%	83.1
Cc1cnn(-c2cc(N/N=C/c3ccccc3Cl)ncn2)c1	20.1%	17.8%	15.3%	2.8%	41.9%	-18.1
CCCCCn1nnnc1C1(C)CCC(=O)N1Cc1ccco1 (stereo not given)	/	/	/	/	/	0.8
CCN(CC)c1ccc(S(=O)(=O)N2CCOCC2)cc1NC(=O)COC(=O)C1=COCCO1	-4.7%	/	/	/	/	-27.1
CCOC(=O)C1(Cc2cccc(F)c2)CCN(C(=O)c2cscn2)CC1	3.0%	-3.2%	?	-2.1%	71.6%	-33.1
CSc1nc(-c2ccccc2)[nH]c(=S)c1C(C)=O	5.6%	/	9.28µM*	-0.1%	0.0%	-3.1
CCC1Oc2ccc(C)cc2N(CC(=O)N(Cc2cccnc2)Cc2cccc(F)c2)C1=O (stereo not given)	19.5%	11.7µM*	97.8%	2.5%	-9.7%	-35.6
CC(C)c1ccccc1NC(=O)COC(=O)c1cccnc1	9.4%	-9.5%	13.1µM*	1.8%	7.8%	6.6
O=C(CN1C(=O)NC2(CCCCCCC2)C1=O)Nc1ccc(Br)cc1	31.6µM*	-2.2%	12.4%	4.1%	0.7%	-19.7
COc1cc2nc(=S)n3[nH]c(COc4ccccc4C)nc3c2cc1OC	-10.9%	?	-8.3%	2.5%	-2.2%	-17.2
O=C(c1ccc(Cl)c(S(=O)(=O)N2CCCCCC2)c1)N1CCCC1	-5.5%	20.2%	12.3%	0.1%	-19.5%	5.7
CC1(C)CN(Cc2ccccc2)C(=O)[C@H]1CC(=O)Nc1ccc(Br)cc1	/	/	/	/	/	-32.4
N#Cc1ccc(CSc2nnc(-c3cccc(S(=O)(=O)N4CCCCC4)c3)o2)cc1	?	13.1µM*	?	-3.9%	-9.1%	-66.4*
CN(N=O)C(=O)N[C@@H]1[C@@H](O)[C@H](O)[C@@H](CO)O[C@@H]1O	/	/	/	/	/	-10.3
